The supplement of paper PMC6555819

Tests used:
Experiment in all cases: PBM binding z-score (relative to random genomic background probes); higher = stronger binding; sequences stand for … in GC…GCGATTGACAGCGTAGAATGAAGG
[1] = system: FXR:RXRa (NR concentration 270 nM, RXRa partner concentration 90 nM)
How it was run: (§1)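 Binding z-scores take random background probes as their reference. They come from custom Agilent 4×180K protein-binding microarrays incubated 1 h with ligand-free nuclear receptor dimers, with antibodies against each partner (one per run) detecting binding. Scanned fluorescence was regression-normalized.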

[2] = system: LXRa:RXRa (NR concentration 270 nM, RXRa partner concentration 90 nM)
How it was run: as §1

[3] = system: LXRa homodimer (NR concentration 270 nM)
How it was run: as §1

[4] = system: LXRb:RXRa (NR concentration 270 nM, RXRa partner concentration 90 nM)
How it was run: as §1

[5] = system: LXRb homodimer (NR concentration 270 nM)
How it was run: as §1

[6] = system: PPARa:RXRa (NR concentration 270 nM, RXRa partner concentration 90 nM)
How it was run: as §1

[7] = system: PPARg:RXRa (NR concentration 180 nM, RXRa partner concentration 90 nM)
How it was run: as §1

[8] = system: PPARg:RXRa 270nM:90nM, anti-RXR (NR concentration 270 nM, RXRa partner concentration 90 nM)
How it was run: as §1

[9] = system: PPARg:RXRa 30nM:10nM, anti-RXR (NR concentration 30 nM, RXRa partner concentration 10 nM)
How it was run: as §1

[10] = system: PPARg:RXRa 90nM:30nM, anti-RXR (NR concentration 90 nM, RXRa partner concentration 30 nM)
How it was run: as §1

[11] = system: PPARg:RXRa DBDmut IVT, anti-RXR (DBD mutation: RXRa K156A/R161A, NR concentration 270 nM, RXRa partner concentration 90 nM)
How it was run: as §1

[12] = system: PPARg:RXRa IVT, anti-PPARg (NR concentration 270 nM, RXRa partner concentration 90 nM)
How it was run: as §1

[13] = system: PPARg DBDmut:RXRa IVT, anti-PPARg (DBD mutation: PPARg1 K132A/R137A, NR concentration 270 nM, RXRa partner concentration 90 nM)
How it was run: as §1

[14] = system: PPARg DBDmut IVT, anti-PPARg (DBD mutation: PPARg1 K132A/R137A, NR concentration 270 nM)
How it was run: as §1

[15] = system: PPARg homodimer (NR concentration 180 nM)
How it was run: as §1

[16] = system: PXR:RXRa (NR concentration 270 nM, RXRa partner concentration 90 nM)
How it was run: as §1

[17] = system: PXR homodimer (NR concentration 270 nM)
How it was run: as §1

[18] = system: RARa:RXR (NR concentration 270 nM, RXRa partner concentration 90 nM)
How it was run: as §1

[19] = system: RARa homodimer (NR concentration 270 nM)
How it was run: as §1

[20] = system: RARb:RXRa (NR concentration 270 nM, RXRa partner concentration 90 nM)
How it was run: as §1

| Sequence | PBM binding z-score [1] | PBM binding z-score [2] | PBM binding z-score [3] | PBM binding z-score [4] | PBM binding z-score [5] | PBM binding z-score [6] | PBM binding z-score [7] | PBM binding z-score [8] | PBM binding z-score [9] | PBM binding z-score [10] | PBM binding z-score [11] | PBM binding z-score [12] | PBM binding z-score [13] | PBM binding z-score [14] | PBM binding z-score [15] | PBM binding z-score [16] | PBM binding z-score [17] | PBM binding z-score [18] | PBM binding z-score [19] | PBM binding z-score [20] |
| --- | --- | --- | --- | --- | --- | --- | --- | --- | --- | --- | --- | --- | --- | --- | --- | --- | --- | --- | --- | --- |
| CGTCCAAGGTCAATGCTTGGTCAGTGAAAGCATT | 6.4 | 4.57 | 0.472 | 3.42 | 0.327 | 4.9 | 3.44 | 4 | 0.746 | 2.46 | 2.65 | 3.19 | -0.682 | -0.881 | 3.32 | 3.86 | 0.527 | 4.45 | 0.0669 | 5.03 |
| CAAACTAGGTCACGAAAGGTCACAGTCGAATGAC | 6.73 | 7.6 | 5.88 | 6.82 | 1.64 | 6.62 | 10.1 | 8.34 | 6.6 | 8.57 | 8.61 | 9.14 | 2.02 | 1.37 | 4.6 | 6.61 | 1.31 | 7.03 | 2.46 | 5.7 |
| GCTAGCAGGCCATTGGGGTCACTCAATGACGGGC | 2.93 | 2.47 | -0.298 | 3.06 | -0.749 | 4.28 | 1.95 | 3.1 | 0.521 | 2.17 | 0.93 | 2.42 | -0.918 | -0.85 | 1.48 | 5.48 | 8.59 | 5.19 | -0.69 | 3.01 |
| GTACCAAGGTGAATAGGTCATTGATGAGTAGGCG | 2.6 | 2.66 | 1.28 | 2.14 | -0.295 | 3.87 | 3.39 | 3.52 | 1.55 | 2.85 | 3.17 | 4.04 | 0.503 | 0.284 | 4.15 | 2.62 | 0.883 | 4.41 | 1.5 | 3.56 |
| TTTTGTAGATCAAGCAGGTTAAGAAAGCCTGAGT | -0.215 | -0.0979 | 0.00472 | 0.194 | -0.0652 | 0.567 | -0.416 | 0.238 | 0.224 | -0.0432 | 0.762 | 1.22 | 1.82 | 1.21 | 0.487 | 0.303 | 0.386 | 0.469 | 0.538 | 0.329 |
| CCGAGTAGGTTATGGGGTATTCAGGCAACGGTGA | 0.497 | 0.701 | 0.47 | 1.09 | 0.945 | 1.81 | 2.56 | 3.45 | 0.984 | 2.68 | 3.61 | 3.4 | -0.421 | -0.159 | 1.48 | 0.386 | 0.458 | 0.453 | 1.06 | 0.8 |
| ATATGTTGGTTAGCTGGGGTCATTCAGACTAGGC | 3.89 | 4.15 | 2.39 | 4.32 | 1.69 | 4.26 | 1.3 | 2.46 | 0.784 | 1.8 | 0.909 | 1.74 | 0.767 | 1.26 | 2.8 | 5.64 | 3.66 | 5.26 | 1.53 | 2.72 |
| GCTATTAGTTGAAAGTGCAACCGAATGATTCTCG | 0.0358 | 0.479 | 0.0569 | 0.177 | 0.0186 | 1.33 | 1.28 | 2.92 | 1.24 | 2.72 | 0.238 | 0.262 | 0.449 | 0.384 | 0.768 | 0.683 | 0.384 | 0.526 | 0.153 | 0.775 |
| ACTATTAGTTGACTTAGGGCACCCGATACGACGC | -0.0668 | -0.208 | 0.0685 | -0.198 | 0.757 | -0.213 | 0.894 | 0.204 | 0.268 | 0.525 | 0.28 | 0.339 | 1.12 | 1.59 | 0.282 | -0.159 | 0.392 | 0.226 | 1.18 | 0.663 |
| TCTATTAGTTGAAGGGCACCCGACGAGTCCGTTT | 0.72 | 0.953 | 0.3 | 0.709 | 0.846 | 0.943 | 0.172 | 2 | 3.71 | 2.96 | 2.29 | 0.553 | 0.299 | 1.3 | 1.25 | 0.824 | 1 | 0.844 | 1.45 | 1.36 |
| CCGACTGGGGCAAGGTTCCCATAACGCACAGCCA | -0.116 | -0.36 | -0.312 | -0.226 | -1.24 | 1.17 | 3.1 | 3.89 | 2.1 | 3.38 | 2.36 | 3.12 | -0.684 | -0.962 | 0.192 | -0.613 | -0.376 | -0.115 | -0.502 | 0.825 |
| TCTTGTAGATCAATAGATGTTAAGAAAGTGCGCT | 0.0811 | 0.309 | 0.0852 | 0.0203 | -0.00365 | -0.0219 | 0.251 | 1.64 | 3.17 | 2.42 | 1.57 | 0.386 | 0.918 | 1.19 | -0.501 | 0.533 | 0.037 | 0.616 | 0.125 | -0.26 |
| GCTCGGAGAACAAGGTCAGAGCTTTGTCCGTAGA | 1.25 | 1.41 | -0.275 | 1.11 | -1.02 | 2.37 | 0.176 | 0.774 | -0.425 | 0.29 | 0.447 | 0.471 | -0.968 | -1.78 | 0.759 | 1.73 | -0.538 | 1.79 | -0.831 | 2.86 |
| CCTAGCAGGCCAATCTGGGTAACTCAAGGCTTGA | -0.2 | -0.684 | -0.736 | -0.904 | -0.796 | 0.0569 | -0.0846 | -0.366 | -1.08 | -0.958 | 2.34 | 2.01 | -1.19 | -0.9 | -0.78 | -0.754 | -0.707 | -0.329 | -0.678 | -0.071 |
